IL1B secr inh – blocks inflammasome-driven IL-1 beta release. THP-1 LPS/ATP IL-1B secretion, AlphaLISA, 16 h; active compounds read low. activity change, % at 57.5 µM. 360,000 compounds, 4.7% hits. AID 743279; in the data active = activity change below about -50%; inconclusive = mostly about -30% to -49%
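THP-1 cells pretreated 1 hr with compounds (up to 57.5 uM final), then stimulated with LPS (250 ng/mL final) plus ATP (1.25 mM final); secreted IL-1B measured by AlphaLISA after 16 hr, decreased signal indicating inhibition.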
uPA surface inh – cell surface uPA generation inhibition; AID 540303; 330,000 compounds, 0.31% hits; Potency, µM (series often up to 38.3 µM), for the others: at the highest dose activity change, negative = inhibition, usual class: inhibitors; cell surface uPA generation assay, qHTS; active = well fitted inhibition curve with a large enough effect; inconclusive = small, poorly fitted or top-dose-only effect; inactive = no such curve, though single readings can be large or run the other way; tested in mouse RAW 264.7 cells; note: potency is the fitted concentration of half-maximal effect; nearly all actives have a fitted effect of over 55% in size
TDP1 cell noCPT – qHTS for Inhibitors of human tyrosyl-DNA phosphodiesterase 1 (TDP1): qHTS in cells in absence of CPT. DT40 Tdp1-/- hTDP1 cells, no CPT, ATP luminescence, 48 h. Potency, µM (doses to about 46.2 µM), for inactives: at the highest dose activity change, negative = growth inhibition, actives largely listed as inhibitors. 420,000 compounds, 15% hits; note: potency is the fitted concentration of half-maximal effect; nearly all actives have a fitted effect of over 55% in size
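Readout: luminescence from CellTiter-Glo after 30 min in the dark at RT. Cells: DT40 Tdp1-/- with stable hTDP1, 400/well. Exposure: compounds alone, ≥48 hr, 37 °C.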
HT1080 IDH1KD tx – kills HT-1080 cells with IDH1 knockdown; 360,000 compounds, 2% hits; AID 686971; HT-1080 IDH1 knockdown viability, ATP luminescence, 48 h; Potency, µM (top dose mostly 46.1 µM), without a hit: top-dose activity, negative = toxicity, actives largely listed as cytotoxic;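 note: potency is the fitted concentration of half-maximal effect; 0% = DMSO wells and -100% = cell-free medium wells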
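Using the IDH1-knockdown HT-1080 line run in the same batch and compound series as the NT line, viability after 48 h at 37 °C was determined by CellTiter-Glo luminescence and expressed as % activity.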
DT40 TDP1 CPT – growth inhibition of DT40 Tdp1-/-;hTDP1 cells with camptothecin (screen for TDP1 inhibitors); chicken DT40 Tdp1-/-;hTDP1 cells + 20 nM CPT, ATP luminescence, 48 h; Potency, µM (highest dose often 46.2 µM), for inactives: at the top dose activity change, negative = growth inhibition, usual class: inhibitors; 420,000 compounds, 12% hits; AID 686979; note: potency is the fitted concentration of half-maximal effect; nearly all actives have a fitted effect of over 55% in size
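Chicken DT40 Tdp1-/- cells complemented with human TDP1, 400 cells/well, exposed to compounds plus 20 nM camptothecin for at least 48 h at 37 C; viability read as ATP content by CellTiter-Glo luminescence.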
HT1080-NT tox – kills 2HG-producing HT-1080-NT fibrosarcoma cells | HT-1080-NT fibrosarcoma viability, CellTiter-Glo ATP luminescence, 48 h | Potency, µM (doses to about 46.1 µM), inactives show at the highest dose activity, negative = less viability, most hits filed as cytotoxic | 360,000 compounds, 1.6% hits;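 note: NT is the 2HG producing partner of a matched IDH1 knockdown line; potency is the fitted concentration of half-maximal effect; 0% = DMSO-treated cells and -100% = media-only wells without cells; nearly all actives have a fitted effect of over 55% in size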
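Compounds were tested in concentration-response format on HT-1080-NT cells for 48 hours at 37 degrees C. Cell viability came from CellTiter-Glo luminescence; curves were classified by r2, response magnitude and activity.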
* hit, by the source's call; ? = inconclusive; . = no result given; ! = not active in a repeat; [ ] = remark or other dose. Sampled rows, rich in hits. Any-hit rate of the full collection: about 19%. Unless noted, calls come from the whole dose curve; as a rule, active = well fitted curve in the direction sought with a large enough effect; inconclusive = small, poorly fitted or top-dose-only effect, or another doubt; inactive = no such curve, though single readings can be large; an effect the other way counts as inactive or inconclusive. Unless noted, % is set by controls: 0 for no effect and ±100 for the full control effect.

SMILES	IL1B secr inh	uPA surface inh	TDP1 cell noCPT	HT1080 IDH1KD tx	DT40 TDP1 CPT	HT1080-NT tox
OCC1(CCOc2ccccc2)CCN(CC2=Cc3cc(Cl)ccc3OC2)CC1	-93*	-3%	21µM*	18µM*	18µM*	-22%
Cc1ccc(-c2nnc3c4ccccc4c(C)nn23)cc1NC(=O)c1ccccc1Cl	.	.	-27%	.	3%	.
CC(C)c1ccc(C(O)P(=O)(OC2CCCCC2)OC2CCCCC2)cc1 (stereo not drawn)	-92*	-2%	?	?	?	?
Cc1ccc(C(=O)N2CCN3C(=O)c4ccccc4C23c2ccc(Cl)cc2)cc1 (stereo not drawn)	0	-11%	10µM*	?	8.2µM*	?
CCOC(=O)c1c(NC(=O)COc2cccc(C(F)(F)F)c2)sc2c1CCC(C)C2 (stereo not drawn)	.	.	-30%	.	-15%	.
Cc1nc2c(C(=O)N3CCCC3)cnn2c(C)c1Cc1c(F)cccc1Cl	-2	.	-26%	4%	-36%	7%
CN(C)c1ccc(C=C2c3ccccc3-c3ccccc32)cc1	.	.	22µM*	.	?	.
Cc1c(Cl)cccc1NC(=O)C1CCCN(c2nnc(-n3c(C)ccc3C)s2)C1 (stereo not drawn)	.	.	16µM*	.	?	.
CN1CCc2c(sc3c2c(=O)n(-c2ccc(Cl)cc2)c2nncn32)C1	-19	-2%	?	17%	?	12%
O=C(CN1CCN(c2ccc(O)cc2)CC1)Nc1cc(S(=O)(=O)N2CCCCC2)ccc1Cl	-16	-6%	10µM*	-17%	10µM*	?
O=C(O)c1cccc(NC(=O)c2cccc(S(=O)(=O)N3CCc4ccccc43)c2)c1	42	-2%	9%	-12%	3%	-6%
CN[C@@H](CO)C(=O)NC[C@H]1O[C@@H](n2cnc3c(=O)[nH]c(N)nc32)[C@H](O)[C@@H]1O	19	.	6%	15%	0%	14%
FC(F)(F)c1ccccc1NC(=S)Nn1cnnc1	-4	-9%	-3%	4%	?	0%
COc1cc(/C=C/C(=O)OCC(=O)N2CCC(C)CC2)ccc1OCC#N	-28	-9%	3%	6%	3%	4%[9.24 µM]
O=C(c1ccc(OCCN2CCCCC2)cc1)c1c(-c2ccc(O)cc2)sc2cc(O)ccc12	11	-19%	17µM*	21µM*	?	21µM*
CC(C)CSCC1OC(n2cnc3c(N)nccc32)C(O)C1O (stereo not drawn)	33	.	21µM*	-11%	?	-3%
COc1cccc(CNC(=O)c2cnc(N3CCCC3)nc2C)c1	.	.	-17%	.	1%	.
N#Cc1csc(CCNC(=O)c2ccccc2)n1	-29	.	1%	13%	6%	11%
COCCCNC(=O)c1nc2ccccc2c(=O)n1NC(=O)Nc1c(Cl)cccc1Cl	5	7%	1%	8%	0%	21%
COc1ccccc1CNC(=O)CN1C(=O)c2ccccc2S1(=O)=O	-7	1%	-7%	-18%	-2%	-9%
Cc1ccc(CS(=O)Cc2ccc(C(=O)N3CCN(c4ccccc4)CC3)o2)cc1 (stereo not drawn)	-15	4%	?	-2%	21µM*	-5%
CC(C)C(=NO)c1ccccc1	9	3%	-1%	-4%	1%	-10%
O=C(C[C@@H]1C/C=C\CC[C@H](Cc2ccc(F)cc2)C(=O)OC[C@@H]2CCCN2C1=O)N[C@H](CO)Cc1ccccc1	-13	?	5.2µM*	-2%	6.5µM*	-3%
C[C@@H]1C(=O)O[C@H](C)[C@H]1C[C@@H](O)[C@](C)(O)C1CC[C@@]2(O)C3=CC(=O)[C@@H]4C[C@@H](O)[C@@H](O)C[C@]4(C)C3CC[C@]12C (stereo partly drawn)	17	8%	5%	15%	-3%	9%
CN(C)S(=O)(=O)c1cccc(NC(=O)COC(=O)CCSc2ccc(Cl)cc2)c1	40	-1%	-16%	2%	18%	0%
SMILES	IL1B secr inh	uPA surface inh	TDP1 cell noCPT	HT1080 IDH1KD tx	DT40 TDP1 CPT	HT1080-NT tox
Cc1cccc(NC(=S)N(Cc2cccs2)Cc2cc3cc(C)cc(C)c3[nH]c2=O)c1	3	4%	9.2µM*	4%	13µM*	5%
CCc1nn2c(-c3ccccc3OC)ccnc2c1-c1ccc(F)cc1	.	.	?	.	23µM*	.
O=C(O)c1cccc(Nc2ncnc3ccc(Br)cc23)c1	27	3%	?	1%	-21%	11%
O=C(Nc1nc(-c2ccc(Br)cc2)ns1)c1ccccc1F	.	.	-29%	.	?	.
COc1cc(/C=C/C(=O)NCc2ccccn2)cc(OC)c1OC	-6	-4%	11%	8%	3%	8%
CC(C)(C)c1ccc(O)c(N=Cc2cccc([N+](=O)[O-])c2)c1	.	.	?	12%	?	5%
Cn1c(=O)c2c(ncn2CC(=O)OCC(=O)c2ccc(Br)cc2)n(C)c1=O	21	.	26µM*	2%	16µM*	10%
Cc1cccc(NC(=O)c2sc3nc4c(cc3c2N)CN(C(C)C)CC4)c1	.	.	?	.	21µM*	.
COc1cccc(OC)c1C(=O)Nc1cccc(-c2nc3ccccc3[nH]2)c1	0	3%	18µM*	-9%	?	-5%
CC(C)CNC(=O)CSc1nc2nn(-c3ccccc3)c(=O)c-2c2n1CCCCC2	-53*	4%	-8%	-3%	1%	-3%
CC(C)(C)c1ccc(C(=O)N2CCC(C(=O)NCCC3=CCCCC3)CC2)cc1	-4	10%	18µM*	?	?	-28%
CCCCn1cnc2c(SCc3ccccc3F)nc(N)nc21	?	7%	-28%	-5%	-11%	18%
CC1CC(C)CN(C(C(=O)NC2CCCCC2)c2cc3ccccc3o2)C1 (stereo not drawn)	-28	.	26µM*	?	?	?
CCN(CC(=O)NCc1ccc(Cl)cc1)C(=O)c1cc(S(=O)(=O)NCc2ccccc2)ccc1C	-11	4%	21µM*	-2%	?	-3%
COc1cccc(CN2CCN(CCCc3ccccc3)C(CCO)C2)c1O (stereo not drawn)	0	16%	2%	2%	-7%	-3%
Cc1cccc(NC(=O)/C(C#N)=C/c2cccc([N+](=O)[O-])c2)n1	16	5%	-23%	3%	-5%	6%

Screening data (PubChem BioAssay)
